# Many of the other results were omitted from the sample, so the strongest signals are more common in it than they were.
# B1: Pbx2CASH domain (Cryptococcus neoformans) (protein)
# chain: GIPGPNRLYRLSGPIIFTAADQEIATYGYPTGSERAVLRVEGRNTATAIQGDCRRCARVSVKNLVVDGNRKKLGRMRDFQLATGLVVLGGNEGQSIQNSWIKNPRGFTAIHIREGDKLQCSGARVEKNEIGPVGEEYDPEKDGDDPEMSPLGRPLADGVSIACRDSFIRDNTFRDNTDAAIVVYCSPGTLIHA
# Legend:
# Test in all cases: glycan array binding signal (z-score within array); higher = stronger binding
# Details in all cases: glycan notation: IUPAC condensed, linker removed
# [1] = target: Gal(b1-4)GlcNAc(b1-3)[Fuc(a1-3)GlcNAc(b1-6)]Gal(b1-4)Glc
# In short: (§1)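 From the Consortium for Functional Glycomics database, 3228 arrays were curated, keeping only those whose protein sequence was available. Binding is given as a within-array Z-score averaged across arrays sharing a protein sequence and across linkers. Negative Z-scores can be read as non-binding.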
# Gal3S(b1-4)Glc6S = target: Gal3S(b1-4)Glc6S
# In short: as §1
# Gal3S6S(b1-4)GlcNAc6S = target: Gal3S6S(b1-4)GlcNAc6S
# In short: as §1
# Gal6S(b1-4)Glc6S = target: Gal6S(b1-4)Glc6S
# In short: as §1
# GalNAc3S(b1-4)GlcNAc3S = target: GalNAc3S(b1-4)GlcNAc3S
# In short: as §1
# [2] = target: GlcA3S(b1-3)Gal(b1-4)GlcNAc(b1-2)Man
# In short: as §1
# [3] = target: GlcNAc(b1-2)[GlcNAc(b1-6)]Man(a1-6)[GlcNAc(b1-2)Man(a1-3)]Man(b1-4)GlcNAc(b1-4)[Fuc(a1-6)]GlcNAc
# In short: as §1
# GlcNAc(b1-3)Gal = target: GlcNAc(b1-3)Gal
# In short: as §1
# GlcNAc(b1-6)GalNAc = target: GlcNAc(b1-6)GalNAc
# In short: as §1
# [4] = target: Kdn(a2-3)Gal(b1-4)[Fuc(a1-3)]GlcNAc
# In short: as §1
# Kdn(a2-6)Gal(b1-4)GlcNAc = target: Kdn(a2-6)Gal(b1-4)GlcNAc
# In short: as §1
# [5] = target: Man(a1-2)Man(a1-3)[Man(a1-6)]Man(a1-6)[Man(a1-2)Man(a1-3)]Man(b1-4)GlcNAc(b1-4)GlcNAc
# In short: as §1
# [6] = target: Neu5Ac(a2-3)Gal(b1-3)GlcNAc(b1-2)Man
# In short: as §1
# [7] = target: Neu5Ac(a2-3)Gal(b1-3)GlcNAc(b1-3)GalNAc
# In short: as §1
# [8] = target: Neu5Ac(a2-3)Gal(b1-3)GlcNAc6S
# In short: as §1
# [9] = target: Neu5Ac(a2-3)Gal(b1-3)[Fuc(a1-4)]GlcNAc
# In short: as §1
# [10] = target: Neu5Ac(a2-3)Gal(b1-3)[Neu5Ac(a2-6)]GlcNAc(b1-3)[Fuc(a1-3)[Gal(b1-4)]GlcNAc(b1-6)]Gal(b1-4)Glc
# In short: as §1
# [11] = target: Neu5Ac(a2-3)Gal(b1-4)GlcNAc(b1-2)[Neu5Ac(a2-3)Gal(b1-4)GlcNAc(b1-4)]Man(a1-3)[GlcNAc(b1-4)][Neu5Ac(a2-3)Gal(b1-4)GlcNAc(b1-2)[Neu5Ac(a2-3)Gal(b1-4)GlcNAc(b1-6)]Man(a1-6)]Man(b1-4)GlcNAc(b1-4)GlcNAc
# In short: as §1
# [12] = target: Neu5Ac(a2-3)Gal(b1-4)GlcNAc(b1-3)Gal(b1-4)GlcNAc(b1-3)[Neu5Ac(a2-3)Gal(b1-4)GlcNAc(b1-3)Gal(b1-4)GlcNAc(b1-6)]GalNAc
# In short: as §1
# [13] = target: Neu5Ac(a2-3)Gal(b1-4)[Fuc(a1-3)]GlcNAc(b1-6)[Gal(b1-3)]GalNAc
# In short: as §1
# [14] = target: Neu5Ac(a2-3)Gal6S(b1-4)[Fuc(a1-3)]GlcNAc
# In short: as §1
# [15] = target: Neu5Ac(a2-6)Gal(b1-4)GlcNAc(b1-2)Man(a1-3)[Neu5Ac(a2-6)Gal(b1-4)GlcNAc(b1-2)Man(a1-6)]Man(b1-4)GlcNAc(b1-4)GlcNAc
# In short: as §1
# [16] = target: Neu5Ac(a2-6)Gal(b1-4)GlcNAc(b1-2)Man(a1-6)Man(b1-4)GlcNAc(b1-4)GlcNAc
# In short: as §1
# [17] = target: Neu5Ac(a2-6)Gal(b1-4)GlcNAc(b1-2)Man(a1-6)[Man(a1-3)]Man(b1-4)GlcNAc(b1-4)GlcNAc
# In short: as §1
# [18] = target: Neu5Ac(a2-6)Gal(b1-4)GlcNAc(b1-3)Gal(b1-4)GlcNAc(b1-3)Gal(b1-4)GlcNAc(b1-2)Man(a1-3)[Neu5Ac(a2-6)Gal(b1-4)GlcNAc(b1-3)Gal(b1-4)GlcNAc(b1-3)Gal(b1-4)GlcNAc(b1-2)Man(a1-6)]GalNAc
# In short: as §1
# [19] = target: Neu5Ac(a2-6)Gal(b1-4)GlcNAc(b1-6)GalNAc
# In short: as §1
# [20] = target: Neu5Ac(a2-6)GlcNAc(b1-4)GlcNAc(b1-4)GlcNAc
# In short: as §1
# Neu5Ac(a2-8)Neu5Ac = target: Neu5Ac(a2-8)Neu5Ac
# In short: as §1
# [21] = target: Neu5Ac(a2-8)Neu5Ac(a2-8)Neu5Ac(a2-3)[GalNAc(b1-4)]Gal(b1-4)Glc
# In short: as §1
binder,measurement,setting,value
B1,glycan array binding signal (z-score),[1],-0.704
same,glycan array binding signal (z-score),Gal3S(b1-4)Glc6S,0.057
same,glycan array binding signal (z-score),Gal3S6S(b1-4)GlcNAc6S,1.44
same,glycan array binding signal (z-score),Gal6S(b1-4)Glc6S,3.18
same,glycan array binding signal (z-score),GalNAc3S(b1-4)GlcNAc3S,-0.15
same,glycan array binding signal (z-score),[2],2.57
same,glycan array binding signal (z-score),[3],-0.071
same,glycan array binding signal (z-score),GlcNAc(b1-3)Gal,-0.697
same,glycan array binding signal (z-score),GlcNAc(b1-6)GalNAc,-0.438
same,glycan array binding signal (z-score),[4],0.079
same,glycan array binding signal (z-score),Kdn(a2-6)Gal(b1-4)GlcNAc,-0.478
same,glycan array binding signal (z-score),[5],-0.457
same,glycan array binding signal (z-score),[6],3.35
same,glycan array binding signal (z-score),[7],0.011
same,glycan array binding signal (z-score),[8],-0.247
same,glycan array binding signal (z-score),[9],-0.813
same,glycan array binding signal (z-score),[10],-0.803
same,glycan array binding signal (z-score),[11],0.012
same,glycan array binding signal (z-score),[12],0.079
same,glycan array binding signal (z-score),[13],0.909
same,glycan array binding signal (z-score),[14],-0.748
same,glycan array binding signal (z-score),[15],-0.301
same,glycan array binding signal (z-score),[16],1.6
same,glycan array binding signal (z-score),[17],2.48
same,glycan array binding signal (z-score),[18],4.62
same,glycan array binding signal (z-score),[19],1.05
same,glycan array binding signal (z-score),[20],-0.208
same,glycan array binding signal (z-score),Neu5Ac(a2-8)Neu5Ac,-0.046
same,glycan array binding signal (z-score),[21],3.58
